# According to PubChem BioAssay AID1159580 (chemical genetic matrix, 2015):
# The campaign covered roughly 5,500 compounds. About 2,000 (36%) were called active. Roughly 18% stayed inconclusive and do not appear here. The list shows a part of the results. Values without a mark were called inactive. Cut-off read from the data, not from the text of the source: active = normalized growth mostly below about 0.91 (no sharp cut-off); inconclusive = no clear call, values can overlap the other calls; inactive = mostly above about 0.92.
# Experiment: chemical genetic growth profiling, strain panel (AID 1159580);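 note: tested at 20 µM; growth read once vehicle control cultures reached saturation at 30 °C; 1 = growth at the plate median or of vehicle wells; lower values mean less growth of the strain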
# Conditions: S. cerevisiae deletion strains, growth OD
# [1] = locus YDL101C, strain DUN1, hits give low values
# [2] = locus YHR030C, strain SLT2, hits give low values
structure (smiles),measurement,setting,value
CC(=O)Nc1ccc(C(F)(F)F)cc1Br,normalized growth,"locus YAL013W, strain DEP1, hits give low values",1
same,normalized growth,"locus YBR229C, strain ROT2, hits give low values",1.01
same,normalized growth,[1],0.979
same,normalized growth,"locus YDL134C, strain PPH21, hits give low values",0.98
same,normalized growth,"locus YDR150W, strain NUM1, hits give low values",0.862
same,normalized growth,"locus YEL061C, strain CIN8, hits give low values",0.967
same,normalized growth,"locus YGR078C, strain PAC10, hits give low values",0.993
same,normalized growth,[2],0.896
same,normalized growth,"locus YHR087W, strain rtc3, hits give low values",1.05
same,normalized growth,"locus YJR043C, strain POL32, hits give low values",0.932
same,normalized growth,"locus YJR075W, strain HOC1, hits give low values",0.99
same,normalized growth,"locus YLR039C, strain RIC1, hits give low values",1
same,normalized growth,"locus YLR058C, strain SHM2 (second series), hits give low values",0.972
same,normalized growth,"locus YLR085C, strain ARP6, hits give low values",0.933
same,normalized growth,"locus YLR262C, strain YPT6, hits give low values",1
same,normalized growth,"locus YML094W, strain GIM5, hits give low values",0.996
same,normalized growth,"locus YMR219W, strain ESC1, hits give low values",0.999
same,normalized growth,"locus YMR263W, strain SAP30, hits give low values",0.965
same,normalized growth,"locus YMR307W, strain GAS1, hits give low values",1.06
same,normalized growth,"locus YNL128W, strain TEP1, hits give low values",0.964
same,normalized growth,"locus YNL153C, strain GIM3, hits give low values",0.994
same,normalized growth,"locus YNL298W, strain CLA4 (second series), hits give low values",0.957
same,normalized growth,"locus YNL322C, strain KRE1, hits give low values",0.989
same,normalized growth,"locus YNR030W, strain Alg12, hits give low values",0.993
same,normalized growth,"locus YPL055C, strain LGE1, hits give low values",1.05
same,normalized growth,"locus YPL241C, strain CIN2, hits give low values",1
same,normalized growth,"locus YPR135W, strain CTF4, hits give low values",0.897
O=C(Nc1cccc2ccccc12)c1ccccc1O,normalized growth,"locus YAR019C, strain CDC15, hits give low values",0.848 (active)
same,normalized growth,"locus YBL105C, strain PKC1, hits give low values",0.862 (active)
same,normalized growth,"locus YBR135W, strain CKS1, hits give low values",0.85 (active)
same,normalized growth,"locus YBR136W, strain MEC1, hits give low values",0.834 (active)
same,normalized growth,"locus YBR160W, strain CDC28, hits give low values",0.872 (active)
same,normalized growth,"locus YDL017W, strain CDC7, hits give low values",0.866 (active)
same,normalized growth,"locus YDL028C, strain MPS1, hits give low values",0.816 (active)
same,normalized growth,[1],0.93
same,normalized growth,"locus YDL108W, strain KIN28, hits give low values",0.827 (active)
same,normalized growth,"locus YDL132W, strain cdc53, hits give low values",0.834 (active)
same,normalized growth,"locus YDL214C, strain PRR2, hits give low values",0.563 (active)
same,normalized growth,"locus YDR052C, strain DBF4, hits give low values",0.83 (active)
same,normalized growth,"locus YDR054C, strain cdc34, hits give low values",0.842 (active)
same,normalized growth,"locus YDR226W, strain ADK1, hits give low values",0.856 (active)
same,normalized growth,"locus YDR477W, strain SNF1, hits give low values",0.563 (active)
same,normalized growth,"locus YER123W, strain YCK3, hits give low values",0.432 (active)
same,normalized growth,"locus YER133W, strain GLC7, hits give low values",0.524 (active)
same,normalized growth,"locus YFL009W, strain cdc4, hits give low values",0.837 (active)
same,normalized growth,"locus YFL029C, strain CAK1, hits give low values",0.845 (active)
same,normalized growth,"locus YFR003C, strain YPI1, hits give low values",0.854 (active)
same,normalized growth,"locus YFR019W, strain FAB1, hits give low values",0.781
same,normalized growth,"locus YFR028C, strain CDC14, hits give low values",0.846 (active)
same,normalized growth,"locus YGR040W, strain KSS1, hits give low values",0.557 (active)
same,normalized growth,"locus YGR052W, strain FMP48, hits give low values",0.556 (active)
same,normalized growth,"locus YGR092W, strain DBF2, hits give low values",0.324 (active)
same,normalized growth,[2],0.505 (active)
same,normalized growth,"locus YHR079C, strain IRE1, hits give low values",0.405 (active)
same,normalized growth,"locus YHR082C, strain KSP1, hits give low values",0.576 (active)
same,normalized growth,"locus YHR205W, strain SCH9, hits give low values",0.687
same,normalized growth,"locus YIL147C, strain SLN1, hits give low values",0.831 (active)
same,normalized growth,"locus YJL095W, strain BCK1, hits give low values",0.488 (active)
same,normalized growth,"locus YJL128C, strain PBS2, hits give low values",0.823
same,normalized growth,"locus YJL157C, strain FAR1, hits give low values",0.492 (active)
same,normalized growth,"locus YJR016C, strain ILV3, hits give low values",0.852 (active)
same,normalized growth,"locus YJR066W, strain TOR1 (second series), hits give low values",0.645
same,normalized growth,"locus YJR066W, strain TOR1, hits give low values",0.479 (active)
same,normalized growth,"locus YKL048C, strain ELM1, hits give low values",0.768 (active)
same,normalized growth,"locus YKL067W, strain YNK1, hits give low values",0.555 (active)
same,normalized growth,"locus YKL101W, strain HSL1, hits give low values",0.585 (active)
same,normalized growth,"locus YKL193C, strain SDS22, hits give low values",0.843 (active)
same,normalized growth,"locus YKL203C, strain TOR2, hits give low values",0.572 (active)
same,normalized growth,"locus YLR113W, strain HOG1, hits give low values",0.327 (active)
same,normalized growth,"locus YLR133W, strain CKI1, hits give low values",0.595 (active)
same,normalized growth,"locus YLR403W, strain SFP1, hits give low values",0.552 (active)
same,normalized growth,"locus YML070W, strain DAK1, hits give low values",0.519 (active)
same,normalized growth,"locus YMR001C, strain CDC5, hits give low values",0.838 (active)
same,normalized growth,"locus YMR205C, strain PFK2 (second series), hits give low values",0.53 (active)
same,normalized growth,"locus YMR277W, strain FCP1, hits give low values",0.839 (active)
same,normalized growth,"locus YNL006W, strain LST8, hits give low values",0.858 (active)
same,normalized growth,"locus YNL020C, strain ARK1, hits give low values",0.529 (active)
same,normalized growth,"locus YNL161W, strain CBK1, hits give low values",0.864 (active)
same,normalized growth,"locus YNL183C, strain NPR1, hits give low values",0.443 (active)
same,normalized growth,"locus YNL207W, strain RIO2, hits give low values",0.834 (active)
same,normalized growth,"locus YNL222W, strain SSU72, hits give low values",0.847 (active)
same,normalized growth,"locus YNL307C, strain MCK1 (second series), hits give low values",0.571 (active)
same,normalized growth,"locus YOL078W, strain AVO1, hits give low values",0.847 (active)
same,normalized growth,"locus YOL136C, strain PFK27, hits give low values",0.533 (active)
same,normalized growth,"locus YOR061W, strain CKA2, hits give low values",0.608 (active)
same,normalized growth,"locus YOR119C, strain RIO1, hits give low values",0.549 (active)
same,normalized growth,"locus YOR231W, strain MKK1, hits give low values",0.426 (active)
same,normalized growth,"locus YOR329C, strain SCD5, hits give low values",0.857 (active)
same,normalized growth,"locus YPL031C, strain PHO85, hits give low values",0.526 (active)
same,normalized growth,"locus YPL153C, strain RAD53, hits give low values",0.52 (active)
same,normalized growth,"locus YPL204W, strain HRR25, hits give low values",0.52 (active)
same,normalized growth,"locus YPL209C, strain IPL1, hits give low values",0.86 (active)
same,normalized growth,"locus YPL256C, strain CLN2, hits give low values",0.547 (active)
same,normalized growth,"locus YPR025C, strain CCL1, hits give low values",0.855 (active)
same,normalized growth,"locus YPR106W, strain ISR1, hits give low values",0.896
same,normalized growth,"locus YPR111W, strain DBF20, hits give low values",0.884
same,normalized growth,"strain NNK1, hits give low values",0.87 (active)
same,normalized growth,"strain TSCII, hits give low values",0.833 (active)
